Assay outcomes (PubChem)
Most compounds without a hit are left out; they make up all but 1.2% or so of the library.
ABCB6 inh MLPCN: inhibitors of human ABC transporter ABCB6. fluorescence ratio to DMSO, % at 10 µM. K562-ABCB6 porphyrin accumulation, flow cytometry, 1 h; stronger effect = lower value. Q9NP58. 0.19% of 360,000 active. AID 602162;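 active = fluorescence ratio to DMSO below 75%, the collection mean minus 3 SD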;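 note: signal is porphyrin accumulated inside mitochondria; lower ratio means ABCB6 inhibition with less porphyrin fluorescence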
CR mimetic SO: yeast age-related superoxide inhibition as caloric restriction mimetic | S. cerevisiae aged cells, superoxide DHE fluorescence; stronger effect = lower value | superoxide response (% of plate mean), % at 10 µM | 0.18% of 330,000 active | AID 2690;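 active = superoxide response under a set limit, about three screen SD below normal, cut at about 65% in these data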;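 note: yeast aged for seven days with compound at 30 °C before DHE staining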
SKN-1 inh: inhibitors of C. elegans SKN-1 | C. elegans VP596 Pgst-4::GFP/RFP ratio, acrylamide-induced, 24 h | inhibition, % at 21.8 µM | 0.49% of 360,000 active | AID 624304;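 active = interference check ratio from 0.5 to 1.5 plus GFP to RFP signal ratio inhibition reaching or exceeding a fixed threshold, cut at about 30% in these data, passing the limit was not always enough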
Platelet DG rel: platelet dense granule release activity | human platelet-rich plasma, SFLLRN dense granule ATP release, luminescence | inhibition, %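 (compounds screened at 7.5 µM in platelet-rich plasma)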 | 0.22% of 300,000 active | AID 1663;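 active = mean replicate score, as percent of positive control, at or above 50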
VLA-4 inh: inhibition in a human VLA-4 binding assay | inhibition, % (about 7 µM as worked out from the volumes in the protocol) | VLA-4 expressing cells, ligand binding flow cytometry | AID 2557 | 0.2% of 330,000 active; in the data active = inhibition above about 50%
CR mimetic CP: yeast aging superoxide inhibition, cherry pick confirmation. shares compounds with CR mimetic SO. S. cerevisiae aging, superoxide DHE fluorescence; stronger effect = lower value. superoxide response (% of plate), % at 10 µM. 1% of 850 active. AID 434994;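 active = superoxide signal below 65% of the plate average of sample wells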;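 note: cells aged with compound for 7 days at 30 degrees C before staining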
DHE counter: counter-screen for compounds affecting DHE oxidation and fluorescence in yeast. shares compounds with CR mimetic SO. S. cerevisiae BY4741, flow cytometry; stronger effect = lower value. fluorescence response, % at 10 µM. 850 tested, under 10 active. AID 435000;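 active = fluorescence response below 15%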;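 note: lower means stronger quenching of DHE signal or ROS scavenging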
Hits are given with their value; . = inactive; / = not tested or not shown.

SMILES	ABCB6 inh MLPCN	CR mimetic SO	SKN-1 inh	Platelet DG rel	VLA-4 inh	CR mimetic CP	DHE counter
CCCNC(=O)c1cc2c(c(-c3cccc(-c4ccccc4F)c3)n1)[C@H](CCO)N(C(=O)CC1CC1)C2	.	/	.	/	/	/	/
Nc1nc(SCc2ccc(Br)cc2)n[nH]1	.	49	.	.	.	.	.
Nc1ccc(NC(=S)Nc2ccccc2)cc1	.	.	.	.	.	/	/
CCc1ccccc1NC(=O)c1ccc2nc(N3CCOCC3)sc2c1	.	.	.	.	.	/	/
Cc1c(CCOC(=O)CC23CC4CC(CC(C4)C2)C3)sc[n+]1CC(=O)c1ccccc1	.	.	.	.	.	/	/
Fc1cccc2sc(Nc3nc4ccccc4s3)nc12	.	65	.	.	.	.	.
CC(=O)Nc1ccc(S(=O)(=O)N(C)c2ccccc2)cc1	.	.	.	.	.	.	.
CN(C(=O)CN1CCN(c2ccc([N+](=O)[O-])cn2)CC1)c1ccccc1	.	.	.	.	.	.	.
CN(C)c1ccc(-c2ccnc3c2CC(C)(C(=O)NCc2ccco2)O3)cc1 (stereo unspecified)	.	/	.	/	/	/	/
COc1ccccc1NC(=O)CSc1ccc(-c2ccccn2)nn1	.	.	.	.	.	.	.
CC(=O)Nc1c(C)ccc(CNC(=O)COc2ccc(F)cc2)c1C	.	.	.	.	.	/	/
CCn1c(SCC(=O)Nc2ccc(OC)c(OC)c2)nnc1-c1cccs1	.	.	.	.	.	.	.
O=C(CC(c1ccccc1)c1ccccc1)NCCOCc1ccccc1	.	.	.	.	.	/	/
CC1(C(=O)Nc2ccc3c(c2)OCCO3)CCN1C(=O)c1ccco1 (stereo unspecified)	.	/	.	/	/	/	/
O=C(CN1CCN(C(=O)c2c(F)cccc2F)CC1)Nc1ccccc1C(F)(F)F	.	52	.	.	.	.	.
CCCCOCCCNC(=O)C[C@@H]1C[C@@]2(C(=O)OC)CCCCC=C2N(Cc2cccc3ccccc23)C1=O	.	/	.	/	/	/	/
COc1ccccc1Oc1ccc2c(c1)C(=O)N(CC(=O)O)C2=O	.	40	.	.	.	.	.
CCn1c(SCC(=O)Nc2cc(OC)c(OC)c(OC)c2)nnc1-c1cccs1	.	.	.	.	.	/	/
COc1ccc(NC(=O)C2c3ccccc3OCC(=O)N2Cc2cccnc2)cc1 (stereo unspecified)	.	/	.	/	/	/	/
FC(F)(F)c1nc2cc3nc4ccccc4[nH]c3cc2n1	.	56	.	.	.	55	.
N#Cc1cc(-c2cccc(Cl)c2)c[nH]c1=O	.	.	.	.	.	/	/
CC(=O)Nc1ccc(NC(=O)CSc2ccc(-c3ccc(-n4ccnc4)cc3)nn2)cc1	.	.	.	.	.	.	.
O=C(OCC(=O)N1CCCC1)c1ccc(OC(F)(F)F)cc1	.	.	.	.	.	/	/
CC(=O)C1=CCC(c2ccccc2)N(Cc2ccccc2)C1 (stereo unspecified)	/	/	.	/	/	/	/
CCCCn1nnnc1C(c1ccccc1)N1CCN(C/C=C/c2ccccc2)CC1 (stereo unspecified)	.	/	.	/	/	/	/
SMILES	ABCB6 inh MLPCN	CR mimetic SO	SKN-1 inh	Platelet DG rel	VLA-4 inh	CR mimetic CP	DHE counter
CCc1nc2ccc(C(=O)N3CCN(c4ccccc4)CC3)cn2c1N(CCC(C)C)CCN(C)C	.	/	.	/	/	/	/
[O-][n+]1c2ccccc2[n+]([O-])c2cc(O)ccc21	.	51	.	.	.	61	.
CN(c1ccc(C(=O)O)cc1)S(=O)(=O)c1ccccc1	.	.	.	.	.	.	.
COC(=O)[C@@]12C[C@@H](CC(=O)NCc3cccc(C(F)(F)F)c3)C(=O)N(Cc3ccc4c(c3)OCO4)C1=CCC(C)(C)C2	/	/	.	/	/	/	/
O=c1cc2c(nn1Cc1ccc(F)cc1)-c1ccccc1CC2	.	59	.	.	.	.	.
Fc1ccccc1CNc1ccc(Cl)cc1	.	.	.	.	.	/	/
Cn1cc(C2CC(c3ccccc3)=NN2C(=O)c2ccccc2)c2ccccc21 (stereo unspecified)	.	59	.	.	.	.	.
Cc1ccc(-c2csc(NC(=O)c3ccc(F)cc3)c2C(=O)O)cc1	.	65	.	.	.	.	.
COC(=O)[C@@]12C[C@@H](CC(=O)NCC3CCCCC3)C(=O)N(Cc3cccc4ccccc34)C1=CCC(C)(C)C2	/	/	.	/	/	/	/
CCOc1ccc(NC(=O)CN2CCN(CC(=O)Nc3ccc(OC)cc3OC)CC2)cc1	.	62	.	.	.	.	.
